# Hits are enriched below; roughly 3.4% of the tested compounds scored in any of these assays.
# FBW7 act: human FBW7 E3 ligase activation, primary screen. AlphaScreen FBW7–phospho-cyclin E peptide binding, activator screen. normalized activity (activation), % at 26.1 µM. 650,000 tested, 0.13% active. AID 1259310; in the data active means normalized activity above about 1.9%;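 further: purified mutant Fbw7 with reduced substrate affinity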
# GPR151 activ: activates the human receptor GPR151; 650,000 tested, 1% active; activation, % at 11.2 µM; PathHunter beta-arrestin GPR151 cells, luminescence; in the data active means activation above about 4.9%;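 further: 0% = median of compound wells and 100% = cells with positive control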
# MITF primary: human MITF inhibition, primary screen. AID 1259374. 650,000 tested, 0.91% active. inhibition, % at 2.6 µM. O75030. AlphaScreen MITF homodimerization, bead proximity signal; in the data active means inhibition above about 50%;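 further: 0% = vehicle wells with protein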
# Target sequence (O75030 whole entry, looked up): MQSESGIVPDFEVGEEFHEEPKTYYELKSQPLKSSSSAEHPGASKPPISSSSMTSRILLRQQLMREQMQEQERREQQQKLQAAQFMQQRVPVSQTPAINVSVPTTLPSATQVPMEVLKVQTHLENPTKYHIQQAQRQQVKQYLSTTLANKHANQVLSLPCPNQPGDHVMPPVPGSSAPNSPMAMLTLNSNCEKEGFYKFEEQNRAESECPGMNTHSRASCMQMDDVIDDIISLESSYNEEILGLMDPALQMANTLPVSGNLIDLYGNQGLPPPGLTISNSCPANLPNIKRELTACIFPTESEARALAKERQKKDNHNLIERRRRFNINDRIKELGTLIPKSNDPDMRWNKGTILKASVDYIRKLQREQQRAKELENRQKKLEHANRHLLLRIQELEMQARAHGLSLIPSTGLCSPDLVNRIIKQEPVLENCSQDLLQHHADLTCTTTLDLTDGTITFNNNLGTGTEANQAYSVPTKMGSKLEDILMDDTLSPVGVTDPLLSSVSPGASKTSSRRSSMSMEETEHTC
# TEAD-YAP block: TEAD-YAP interaction inhibition. 640,000 tested, 1.4% active. HEK-TIYL cells, TEAD-Gal4/YAP UAS-luciferase luminescence. inhibition, % at 9.12 µM; in the data active means inhibition above about 32%;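 further: 0% = median of test compound wells and 100% = reference inhibitor wells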
# Numbers without * were called inactive; ! = not confirmed by another sample.
SMILES,FBW7 act,GPR151 activ,MITF primary,TEAD-YAP block
CCCN(CCC)S(=O)(=O)c1ccc(F)c(C(=O)Nc2ccc(OCC)cc2)c1,0,0,1,-7
Cc1nn(-c2ccccc2)c2sc(C(=O)Nc3cccc4ccccc34)cc12,0,0,-5,-9
O=C(CSc1nc2ccc(Nc3nc(N4CCOCC4)nc(N4CCOCC4)n3)cc2s1)NCC1CCCO1 (stereo not given),1,-1,1,6
Cc1cc(NCCCN2CCOCC2)nc(-c2cccc(OC(F)(F)F)c2)n1,0,0,8,7
COc1ccccc1CNc1ccc(C(=O)Nc2ccc(C)cc2C)cc1[N+](=O)[O-],1,2,7,57*
CN(Cc1ccco1)C(=O)C(=O)Nc1ccc2nc3n(c(=O)c2c1)CCCCC3,0,-1,-3,-7
CC(C)N(CCNc1cc(N2CCc3ccccc3C2)ncn1)C(C)C,0,-1,-3,4
CCOc1cc(-c2nc3c(=O)n(C)c(=O)nc-3n(C)n2)ccc1OC(C)C,0,-3,21,95*
COc1ccccc1-c1nc(SCC(=O)O)c2c(=O)n(C)c(=O)n(C)c2n1,0,-1,1,3
c1cn(-c2ccc(Nc3nc(NCCN4CCOCC4)c4ncn(-c5ccsc5)c4n3)cc2)cn1,0,1,-5,46*
O=C1CCCN1CCCNc1nc(-c2csc3ccccc23)nc2c1ncn2Cc1ccc(C(F)(F)F)cc1,0,0,-9,-8
CCOC(=O)C1=C(CN2CCCc3ccccc32)NC(=O)NC1c1ccc(C)cc1 (stereo not given),0,1,-3,61*
Cc1ccc(C(=O)Nc2ccc(S(=O)(=O)N3CCCCC3c3cccnc3)cc2)cc1 (stereo not given),0,-1,-17,12
COc1cccc(C2=CC(c3ccc(OC)cc3OC)n3ncnc3N2)c1 (stereo not given),0,-1,3,40*
CCOC(=O)c1c(N)sc(C(=O)Nc2ccc(OC)cc2)c1C,0,-6,-2,42*
Cc1ccccc1C(=O)N(CC(=O)Nc1sc(C)c(C)c1C(N)=O)C1CCCCC1,0,0,7,12
CCOC(=O)C(=Cc1cc(OC)c(OC)cc1Br)C(=O)OCC,0,2,2,42*
COc1ccc(OCc2cccc(C(=O)O)c2)cc1,0,-7,-6,93*
Cc1ccc(-c2ncn(-c3ccc(Nc4ncc5cccc(-c6ccc7c(c6)OCO7)c5n4)cc3)n2)cn1,1,0,3,1
Cc1oc(C2CC2)cc1C(=O)N1CCC2(CC1)NC(=O)c1ccccc1N2,0,-2,-8,1
COc1cccc(C2=CC(c3ccccc3OC(F)F)n3ncnc3N2)c1 (stereo not given),0,-1,6,52*
COC(CNC(=O)c1ccc2nc(-c3ccco3)c(-c3ccco3)nc2c1)OC,-1,0,16,8
Cc1ccc(OCC(=O)Nc2ccc(S(=O)(=O)Nc3ncccn3)cc2)cc1C,0,0,3,6
Cc1ncn(-c2ccc(Nc3ncc4cccc(-c5ccccc5F)c4n3)cc2)n1,1,-2,28,-14
COc1ccc(/C=C2\Oc3cc(OC(C)=O)ccc3C2=O)cc1,0,-2,-16,51*
SMILES,FBW7 act,GPR151 activ,MITF primary,TEAD-YAP block
CC(=O)c1cccc(-c2ccc(OCCN3CCOCC3)nc2)c1,0,0,8,7
CC1CCCC(NS(=O)(=O)c2ccc(F)c(C(=O)Nc3ccc(Cl)c(Cl)c3)c2)C1C (stereo not given),0,0,14,-2
CN=c1scc(-c2ccccc2Br)n1/N=C/c1ccc[nH]1,0,-2,-5,88*
Nc1c(C(=O)Nc2ccc(F)cc2)sc2nc(-c3ccc4c(c3)OCO4)ccc12,0,0,-15,-13
N#CC1=C(N)Oc2n[nH]c(-c3ccc(Cl)cc3Cl)c2C1c1ccc(OCc2ccccc2F)cc1 (stereo not given),0,-2,15,1
COc1cc(NC(=O)c2cccc(-c3ccc(N4CCOCC4)nc3)n2)cc(OC)c1OC,0,2,18,34*
O=C(NCCCN1CCCC1=O)c1cc(COc2ccc3ncccc3c2)on1,0,1,-10,37*
N#CCSc1nc(N)c2c3c(sc2n1)CCC3,0,0,4,-31
Cc1[nH]c2ccc(C(=O)NN)cc2c1C,0,0,-14,38*
CC1CCN(C(=O)CCl)c2ccccc2S1 (stereo not given),0,0,15,67*
O=C(Nc1ccccc1-c1nc2ccccc2[nH]1)C1CC1,0,1,4,38*
CC(C)(C)c1ccc(-c2cn(-c3ccccc3)c3[n+]2CCCS3)cc1,0,1,4,84*
COc1cccc(N=C/C(C(=O)C(F)(F)F)=C(\O)c2cccs2)c1,0,-1,14,82*
OCCNc1nc(N2CCOCC2)nc2c1ncn2-c1ccccc1,0,0,5,48*
COc1ccc(CN2C[C@@H]3C[C@@H](c4cc5ccccc5o4)N4CCC[C@@]34C2=O)cc1,0,0,-7,77*
CCOC(=O)c1c(C)n(C)c2ccc(OCC(O)CN(CC)CC)cc12 (stereo not given),0,4,-3,4
Cc1ccc(C2Nc3ccc(C(=O)c4ccccc4)cc3NC3=C2C(=O)CCC3)cc1 (stereo not given),0,-1,-2,41*
Cc1cc(/C=C\c2nc(O)c([N+](=O)[O-])c(=O)[nH]2)c(C)n1-c1ccc(C(=O)O)cc1,0,0,63*,10
CS(=O)(=O)c1ccc2c(c1)nc(NCCCN1CCOCC1)c1nccn12,0,2,2,0
N#Cc1cccc(NC(=O)c2cc(Br)ccc2Cl)c1,0,1,4,9
O=C(NCc1ccccc1F)c1ccco1,0,1,4,3
C=C1/C(=C\C=C2/CCCC3(C)[C@@H]([C@H](C)CCCC(C)(C)O)CC[C@@H]23)C[C@@H](O)C[C@@H]1O (stereo not given in full),0,0,-2,37*
COCCOC(=O)c1[nH]c2c(c1C)C(=O)CC(c1ccc(N(C)C)cc1)C2 (stereo not given),0,1,0,-7
Cc1ccc2cc3c(nc2c1)OCC(=O)N(Cc1ccccc1)C3,0,3,3,48*
COc1cc(NC(=O)c2cnc(N3CCN(c4ccccn4)CC3)c3ccccc23)cc(OC)c1OC,0,1,6,78*
SMILES,FBW7 act,GPR151 activ,MITF primary,TEAD-YAP block
COC(=O)c1sc(SC)nc1Nc1ccnc(Nc2cc(OC)ccc2OC)c1,0,5,9,48*
Cc1cc(C(=O)N=c2sc3cc4c(cc3n2C)OCCO4)n(C)n1,0,-2,7,-15
COc1ccc(CC(=O)NCc2ccc(F)cc2)cc1,0,0,6,46*
COc1ccccc1C1C(C#N)=C(N)Oc2cc3ccccc3cc21 (stereo not given),0,0,4,37*
CCCCn1c(CNC(=O)c2ccccc2C(F)(F)F)nnc1SCC(=O)Nc1sc2c(c1C(=O)OCC)CCCC2,0,1,-4,1
Cc1sc2ncnc(N/N=C/c3ccccn3)c2c1C,-1,-1,20,92*
CC(=O)NC(c1ccc([N+](=O)[O-])cc1)c1ccc2cccnc2c1O (stereo not given),0,2,-21,84*

# High-throughput results (PubChem BioAssay)
